Assay outcomes as filed in PubChem BioAssay.
HT1080 IDH1KD tx: toxicity to HT-1080 IDH1 knockdown cells (counter line). HT-1080 IDH1 knockdown viability, ATP luminescence, 48 h. Potency, µM (series often up to 46.1 µM), inactives show at the top dose activity, negative = toxicity, actives largely listed as cytotoxic. 360,000 tested, 2% active. AID 686971;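 further: 0% = DMSO wells and -100% = cell-free medium wells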
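Knockdown cells (IDH1KD HT-1080) received compounds 2 h after plating at 750 cells/well and were kept 48 h at 37 °C in 5% FBS RPMI. A CellTiter-Glo luminescence read gave % activity for curve fitting.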
KB-3-1 tox: kills parental KB-3-1 adenocarcinoma cells. KB-3-1 viability, CellTiter-Glo ATP luminescence, 72 h. Potency, µM (titrated, usually from 46.1 µM), actives largely listed as cytotoxic. 400,000 tested, 1.4% active. AID 1347075; further: nearly all actives have a fitted effect of over 60% in size
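Here the drug-naive KB-3-1 line serves as comparator for MDR sub-line selectivity; cells received compound titrations, 72 h at 37 °C, then CellTiter-Glo readout.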
HT1080-NT tox: kills 2HG-producing HT-1080-NT fibrosarcoma cells | HT-1080-NT fibrosarcoma viability, CellTiter-Glo ATP luminescence, 48 h | Potency, µM (highest dose often 46.1 µM), without a hit: at the highest dose activity, negative = less viability, most hits filed as cytotoxic | 360,000 tested, 1.6% active;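 further: NT is the 2HG producing partner of a matched IDH1 knockdown line; 0% = DMSO-treated cells and -100% = media-only wells without cells; nearly all actives have a fitted effect of over 55% in size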
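Compounds were tested in concentration-response format on HT-1080-NT cells for 48 hours at 37 degrees C. Cell viability came from CellTiter-Glo luminescence; curves were classified by r2, response magnitude and activity.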
KB-V1 cytotox: kills drug-selected multidrug resistant KB-V1 cells; 400,000 tested, 3.4% active; KB-V1 MDR cells viability, CellTiter-Glo, 72 h; Potency, µM (titrated, usually from 46.1 µM), actives largely listed as cytotoxic; further: nearly all actives have a fitted effect of over 60% in size
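Cytotoxicity toward P-gp-expressing KB-V1 cells was determined as loss of CellTiter-Glo luminescence after 72 h at 37 degrees C. Compounds were tested in quantitative HTS format across a concentration range, with curves fitted to normalized data.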
The depositor's hits bear a star; i = inactive; u = inconclusive; x = not tested or not shown; [ ] = remark or other dose. Only some compounds are listed: those with a hit (about 5.7% of all), similar ones and a draw of the others. The call rests on the fitted dose curve; in most records, active means well fitted curve in the direction sought with a large enough effect; inconclusive means small, poorly fitted or top-dose-only effect, or another doubt; inactive means no such curve, though single readings can be large; an effect the other way counts as inactive or inconclusive. Unless noted, on the % scale 0 is the no-effect control and ±100 the full control effect; potency means the concentration at half of the fitted maximal effect.

SMILES | HT1080 IDH1KD tx | KB-3-1 tox | HT1080-NT tox | KB-V1 cytotox
Cc1nc(-c2ccc(F)cc2)c(CC(=O)N2CCN(S(=O)(=O)c3ccccc3Br)CC2)s1 | -4% | i | -5% | u
CCN(CC)c1ccc(C2C(C(N)=O)=C(C)Nc3nc(SCc4ccccc4Cl)nn32)cc1 (stereo not drawn) | x | i | x | u
Cc1[nH]c2ccccc2c1CCNC(=O)c1ccc2c(c1[N+](=O)[O-])C(=O)c1ccccc1C2=O | u | i | -17% | 16µM*
C=CCOC(=O)C1=C(C)Nc2ncnn2C1c1cc(Br)ccc1F (stereo not drawn) | -23% | i | -2% | u
O=C(COC(=O)c1ccc(NS(=O)(=O)c2cccs2)cc1O)Nc1nc2ccccc2s1 | 0% | u | 0% | i
CCOCCCNC(=O)c1c(NC(=O)c2cc(=O)c3cc(C)c(C)cc3o2)sc2c1CCC2 | x | i | x | i
COc1cc(/C=C/C(=O)OCC(=O)Nc2nnc(-c3ccccc3)o2)cc(OC)c1OC | -7% | i | 2% | 12µM*
O=C(CCl)NCCCCCCCCCNC(=O)CCl | 15µM* | u | 16µM* | u
CC1CC(=O)c2cnc(NCC3CCCO3)nc2C1 (stereo not drawn) | 17% | i | 14% | i
Cc1cc(C)nc(N2CCCC(C(=O)NCc3cccs3)C2)n1 (stereo not drawn) | 3% | i | 8% | 16µM*
Cc1ccc(-c2nnn(CC(=O)N(CC(=O)NCc3ccccc3)c3cccc(C)c3C)n2)o1 | -9% | i | 1%[9.24 µM] | i
c1ccc2c(c1)CCCN2c1nc(N2CCOCC2)nc(N2CCOCC2)n1 | -6% | i | 9% | i
COc1ccc(Cl)cc1C(=O)Nc1ccccc1N1CCN(C)CC1 | -1% | i | -7% | 5.8µM*
Cc1c(C(=O)N2CCC(C)CC2)sc2ncnc(N3CCN(c4ccccc4)CC3)c12 | -4% | i | -1% | 4.6µM*
CC1(c2ccccc2)CC(C)(C)n2c(O)c(C3=NC(=S)NC3=O)c3cccc1c32 (stereo not drawn) | -1% | u | 1% | 12µM*
CCOC(=O)c1ccc(NC(=O)C(C)N(c2ccc(OCC)cc2)S(C)(=O)=O)cc1 (stereo not drawn) | x | i | x | i
CCCCCCCCCCCCCCCC(O)C[N+](C)(C)CCO (stereo not drawn) | -2% | u | 7% | i
O=C(/C=C/c1ccccc1Cl)c1ccccc(=O)c1O | 12µM* | 21µM* | 12µM* | 18µM*
CCCCN(CC)S(=O)(=O)N1CCC(C(=O)NCc2ccc(F)cc2)CC1 | 6% | i | -1% | 16µM*
Cc1ccc2c(=O)cc(C(=O)Nc3sc4c(c3C(N)=O)CCCC4)oc2c1 | x | i | x | i
CCOC(=O)c1c(NC(=O)CSc2cn(CCNC(=O)c3c(F)cccc3F)c3ccccc23)sc2c1CCCC2 | x | u | x | i
Cc1nc2ccccc2n1Cc1ccc(Cl)cc1 | u | u | u | 7.3µM*
CCOCCCN(Cc1ccco1)S(=O)(=O)c1cc2c(cc1Cl)NC(=O)CO2 | x | i | x | i
COc1ccc(Cl)cc1NC(=O)C1CCCN(c2cc(C)nc3ncnn23)C1 (stereo not drawn) | -13% | i | 3%[9.24 µM] | i
CC(C(=O)N=Nc1c(O)[nH]c2ccccc12)n1cnc2ccccc2c1=O (stereo not drawn) | -4% | i | 0% | 18µM*
SMILES | HT1080 IDH1KD tx | KB-3-1 tox | HT1080-NT tox | KB-V1 cytotox
Cc1ccc(C)c(S(=O)(=O)N2CCCOC2CNC(=O)C(=O)NCc2ccco2)c1 (stereo not drawn) | -9% | u | -9% | 23µM*
CC(C)c1ccc(-c2cc(C(=O)NN3CCN(C)CC3)c3ccccc3n2)cc1 | -26% | i | u | i
Nc1c2c(=O)oc(-c3ccccc3)cc2nn1-c1ccccc1 | u | 23µM* | u | 12µM*
CN(C)CCCN(C(=O)CCOc1ccccc1)c1nc2ccc(F)cc2s1 | 21µM* | i | 18µM* | i
CCOC(=O)c1ccc(NC(=O)C2Cc3ccccc3C(=O)O2)cc1 (stereo not drawn) | x | i | x | i
CNC[C@@H](CC1CCCCC1)NC[C@H](CC(C)C)NCCc1cccc(C(F)(F)F)c1 | u | u | 23µM* | u
CC(NCc1ccc(-c2ccccc2)cc1)C(O)c1ccccc1 (stereo not drawn) | 15µM* | i | u | i
O=C(CSC1=Nc2ccccc2C2CC=NN12)Nc1ccc(F)cc1Cl (stereo not drawn) | -8% | i | -6% | u
COc1ccc(NC(=O)Cn2ncc3c4ccccc4n(Cc4ccccc4)c3c2=O)cc1OC | x | i | x | i
C=CCn1c(SCc2csc(-c3ccc(Cl)cc3)n2)nnc1-c1ccccc1OC | u | u | -19% | 21µM*
CCC(=O)/C=C1\Sc2ccc(OC)cc2N1CC | -10% | u | -23% | 15µM*
CCOc1ccc(-c2cn3ccccc3n2)cc1[N+](=O)[O-] | 16µM* | i | 15µM* | u
Cc1cc(C)c(C(=O)/C=C/c2ccc(C(C)C)cc2)c(=O)[nH]1 | 16µM* | i | -21% | 16µM*
Cc1c(Cl)cccc1NC(=O)Cn1nc(C(F)(F)F)c2c1CCC2 | x | i | x | i
O=S(=O)(c1ccc(Br)cc1)N1CCN(c2cc(-c3ccccc3)nc3ncnn23)CC1 | -3% | u | 13% | 13µM*
O=C1CN(C(=O)c2ccc(S(=O)(=O)N3CCCCC3)cc2)C(c2ccc(F)cc2)c2cc(F)ccc2N1 (stereo not drawn) | x | i | x | i
Cc1ccc2nc(-c3ccccc3)cc(C(=O)N3CCc4ccccc4C3)c2c1 | -7% | i | -7% | i
O=C(COc1ncnc2c1cnn2-c1ccccc1)Nc1ccc(S(=O)(=O)N2CCCCC2)cc1 | -17% | i | -18% | 21µM*
COc1ccc(CCNC(=O)Nc2nc(C(N)C3CCCCC3)cs2)cc1OC (stereo not drawn) | u | u | u | i
Cc1ccc2cc(CN(CC3CCCO3)C(=S)Nc3ccccc3)c(=O)[nH]c2c1C (stereo not drawn) | u | 7.3µM* | u | 2.3µM*
Cc1c(-c2ccccc2)sc2nc[nH]c(=S)c12 | -11% | u | 19% | 12µM*
CCCCCCC[n+]1ccc(/C=C/c2c[nH]c3ccccc23)cc1 | x | 0.41µM* | x | i
COc1ccc(OC)c(NS(=O)(=O)c2ccc(-c3cc(C)no3)s2)c1 | x | 4.6µM* | x | u
Cc1ccc(C2=NC(c3ccc(F)cc3)=Nc3ccc(C)cc3N2)cc1 | x | i | x | i
N#Cc1ccccc1NC(=O)CNc1ccccc1N1CCCCC1 | u | i | u | 21µM*
Cc1ccc(/C=C2\SC(=S)N(CCCC(=O)Nc3cccnc3)C2=O)cc1 | 9% | u | 5% | 23µM*
CC(=O)NC1=NN(C(C)=O)C(C)(c2ccccn2)S1 (stereo not drawn) | 11% | i | 11% | i
Cn1c(CSCc2ccc(F)cc2)nnc1SCC(=O)Nc1nccs1 | -2% | u | -27% | 23µM*
